Test results reported in PubChem BioAssay (NCI).
Compounds without any hit were thinned out: in the full panel of roughly 83,000, 20% have a hit.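 Each cell line was grown in a 96-well plate and treated with one concentration of compound for 48 hours. Values below 10 were considered active.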 Activity calls are given as the source filed them.

system: RXF 393 renal; experiment: NCI-60 one-dose screen, 48 h (100 = growth as untreated, 0 = no growth, -100 = all killed); details: 10 µM unless noted

Row | SMILES | growth
1 | Clc1cccc(Cl)c1Nc1ccc2nnc(-c3ccncc3)n2n1 | 109% (inactive)
2 | CC(C)(C)[Si](C)(C)OC1[C@@H](CNC(=O)NC(=O)CCl)O[C@@H](n2cnc3c(N)ncnc32)[C@H]1O[Si](C)(C)C(C)(C)C (stereo partly drawn) | -13.3% (active)
3 | CC(=O)Nc1ccc(Sc2ccc([N+](=O)[O-])o2)cc1 | -57.1% (active)
4 | CC(C)(C)[Si](C)(C)OC1[C@@H](COC(=O)NC(=O)CCl)O[C@@H](n2cnc3c(N)ncnc32)[C@H]1O[Si](C)(C)C(C)(C)C (stereo partly drawn) | 64% (inactive)
5 | COc1ncnc2c1ncn2C/C(Br)=C(\Br)CCl | 70.1% (inactive)
6 | O=C1c2ccccc2C(=O)c2c(Nc3ccc(CCO)cc3)ccc(O)c21 | 74.6% (inactive)
7 | COc1ccccc1CNCCCCCCCCCCCCN1C(=O)c2ccc3c4c(ccc(c24)C1=O)C(=O)N(CCCCCCCCCCCCNCc1ccccc1OC)C3=O | -69.6% (active)
8 | CC(=O)c1cc(C)c(OC(=O)c2ccccc2)c(C)c1 | 98.9% (inactive)
9 | COC(=O)/C=C1/CCC2C3CCC4=CC(=O)C(Br)CC4(C)C3C(=O)CC12C (stereo not drawn) | 59.9% (inactive)
10 | O=c1[nH]c(-c2ccccn2)nc2sc3c(c12)CCCCCC3 | 50.7% (inactive)
11 | CC(C)OC1=C(Cl)C(=O)c2ccccc2C1=O | 99.6% (inactive)
12 | CCCCCn1c(=N)n(CC(O)COc2cccc(C)c2)c2ccccc21 (stereo not drawn) | 15.5% (inactive)
13 | CC1SC(c2cccc(Oc3ccccc3)c2)N(CCc2cccs2)C1=O (stereo not drawn) | -90.6% (active)
14 | CC(C)(C)[Si](C)(C)OC1[C@@H](COC(N)=O)O[C@@H](n2cnc3c(N)ncnc32)[C@H]1O[Si](C)(C)C(C)(C)C (stereo partly drawn) | 106% (inactive)
15 | COc1ccc(-c2csc3c2-n2cccc2C3=O)cc1O | 31.3% (inactive)
16 | O=c1[nH]c(-c2ccncc2)nc2sc3c(c12)CCCCCC3 | -1.71% (active)
17 | COc1ccc(-n2c(SCc3cc(OC)c(OC)c(OC)c3)nc3ccc(C)cc3c2=O)c(OC)c1 | 19.6% (inactive)
18 | O=C1NC(=O)C(CSc2ccccc2)(c2ccccc2)N1 (stereo not drawn) | 103% (inactive)
19 | Fc1ccccc1Nc1ccc2nnc(-c3ccncc3)n2n1 | 113% (inactive)
20 | CC(C)(C)[Si](C)(C)OC1[C@@H](O[Si](C)(C)C(C)(C)C)[C@@H](CNC(=O)NC(=O)C(F)(F)F)O[C@H]1n1cnc2c(NC(=O)Nc3ccccc3)ncnc21 (stereo partly drawn) | 104% (inactive)

Row | SMILES | growth
21 | Cc1ccc(N=c2nc3sc4c(C)ccc(C)c4n3c(N)c2C#N)cc1 | 124% (inactive)
22 | COCCOC1=C(Cl)C(=O)c2ccccc2C1=O | 18.7% (inactive)
23 | CCOC(=O)C1=C(C)N2C(=NC3=C(CCCC/C3=C\c3ccccc3)C2c2ccccc2)S1 (stereo not drawn) | 88.3% (inactive)
24 | CCN1CCN(C(=S)SCC(=O)Nc2nc3ccc(OC)cc3s2)CC1 | 92.5% (inactive)
25 | Oc1ccccc1/C=N/Nc1nc2ccccc2s1 | 86.3% (inactive)
26 | CC(=O)Nc1ccccc1-c1n[nH]c(=O)[nH]c1=O | 96.6% (inactive)
27 | Oc1ccc2ccccc2c1C1NN=C(c2ccccc2)S1 (stereo not drawn) | 67% (inactive)
28 | O=c1c2c(=NCCN3CCCC3)cc3c(=O)n(CCCN4CCOCC4)c(=O)c4ccc(c(O)n1CCCN1CCOCC1)c2c4-3 | -66.3% (active)
29 | COc1ccccc1-n1c(SCc2cc(OC)c(OC)c(OC)c2)nc2ccc(Cl)cc2c1=O | 61.5% (inactive)
30 | Nc1c(Br)cc(Br)cc1-c1n[nH]c(=O)[nH]c1=O | 103% (inactive)
31 | O=C1C(OCCOc2ccccc2)=C(OCCOc2ccccc2)C(=O)c2ccccc21 | 79.4% (inactive)
32 | O=c1nc(NO)[nH]c(=O)n1Cc1ccccc1 | 94.8% (inactive)
33 | COc1ccc(-c2nc3sc(C)nn3c2-c2nc3cc(C)c(C)cc3[nH]2)cc1 | 99.5% (inactive)
34 | Cc1ccc2nc(NC(=O)CSC(=S)N3CCN(C)CC3)sc2c1 | 105% (inactive)
35 | CC[Si](CC)(CC)OC1[C@@H](O[Si](CC)(CC)CC)[C@@H](CNC(=O)NC)O[C@H]1n1cnc2c(NC(=O)Nc3ccccc3)ncnc21 (stereo partly drawn) | 116% (inactive)
36 | COc1ccc(C2SC(C)C(=O)N2CCc2cccs2)cc1OC (stereo not drawn) | 86.1% (inactive)
37 | Cc1cc(=O)[nH]n1-c1cc(Cl)ccc1N | 107% (inactive)
38 | c1ccc2cc(Cn3c(-c4ccc5ccccc5c4)[n+](Cc4ccc5ccccc5c4)c4ccccc43)ccc2c1 | -65% (active)
39 | COc1cc2nc(SCc3cc(OC)c(OC)c(OC)c3)n(-c3ccccc3OC)c(=O)c2cc1OC | 78.1% (inactive)

system: SF-268 CNS; experiment: as above; details: 10 µM unless noted

Row | SMILES | growth
40 | Clc1cccc(Cl)c1Nc1ccc2nnc(-c3ccncc3)n2n1 | 107% (inactive)
41 | CC(C)(C)[Si](C)(C)OC1[C@@H](CNC(=O)NC(=O)CCl)O[C@@H](n2cnc3c(N)ncnc32)[C@H]1O[Si](C)(C)C(C)(C)C (stereo partly drawn) | -76.6% (active)
42 | CC(=O)Nc1ccc(Sc2ccc([N+](=O)[O-])o2)cc1 | 54.5% (inactive)
43 | CC(C)(C)[Si](C)(C)OC1[C@@H](COC(=O)NC(=O)CCl)O[C@@H](n2cnc3c(N)ncnc32)[C@H]1O[Si](C)(C)C(C)(C)C (stereo partly drawn) | -19.6% (active)
44 | COc1ncnc2c1ncn2C/C(Br)=C(\Br)CCl | 11.6% (inactive)
45 | O=C1c2ccccc2C(=O)c2c(Nc3ccc(CCO)cc3)ccc(O)c21 | 60.4% (inactive)
46 | COc1ccccc1CNCCCCCCCCCCCCN1C(=O)c2ccc3c4c(ccc(c24)C1=O)C(=O)N(CCCCCCCCCCCCNCc1ccccc1OC)C3=O | 69.4% (inactive)
47 | CC(=O)c1cc(C)c(OC(=O)c2ccccc2)c(C)c1 | 107% (inactive)
48 | COC(=O)/C=C1/CCC2C3CCC4=CC(=O)C(Br)CC4(C)C3C(=O)CC12C (stereo not drawn) | 95.6% (inactive)
49 | O=c1[nH]c(-c2ccccn2)nc2sc3c(c12)CCCCCC3 | 40.6% (inactive)
50 | CC(C)OC1=C(Cl)C(=O)c2ccccc2C1=O | 93.5% (inactive)
51 | CCCCCn1c(=N)n(CC(O)COc2cccc(C)c2)c2ccccc21 (stereo not drawn) | 25.6% (inactive)
52 | CC1SC(c2cccc(Oc3ccccc3)c2)N(CCc2cccs2)C1=O (stereo not drawn) | -5.54% (active)
53 | CC(C)(C)[Si](C)(C)OC1[C@@H](COC(N)=O)O[C@@H](n2cnc3c(N)ncnc32)[C@H]1O[Si](C)(C)C(C)(C)C (stereo partly drawn) | 79.8% (inactive)
54 | COc1ccc(-c2csc3c2-n2cccc2C3=O)cc1O | 13% (inactive)
55 | O=c1[nH]c(-c2ccncc2)nc2sc3c(c12)CCCCCC3 | 83.5% (inactive)
56 | COc1ccc(-n2c(SCc3cc(OC)c(OC)c(OC)c3)nc3ccc(C)cc3c2=O)c(OC)c1 | 44.1% (inactive)
57 | O=C1NC(=O)C(CSc2ccccc2)(c2ccccc2)N1 (stereo not drawn) | 123% (inactive)
58 | Fc1ccccc1Nc1ccc2nnc(-c3ccncc3)n2n1 | 101% (inactive)
59 | CC(C)(C)[Si](C)(C)OC1[C@@H](O[Si](C)(C)C(C)(C)C)[C@@H](CNC(=O)NC(=O)C(F)(F)F)O[C@H]1n1cnc2c(NC(=O)Nc3ccccc3)ncnc21 (stereo partly drawn) | -29% (active)

Row | SMILES | growth
60 | Cc1ccc(N=c2nc3sc4c(C)ccc(C)c4n3c(N)c2C#N)cc1 | 92.6% (inactive)
61 | COCCOC1=C(Cl)C(=O)c2ccccc2C1=O | 24.1% (inactive)
62 | CCOC(=O)C1=C(C)N2C(=NC3=C(CCCC/C3=C\c3ccccc3)C2c2ccccc2)S1 (stereo not drawn) | 99.2% (inactive)
63 | CCN1CCN(C(=S)SCC(=O)Nc2nc3ccc(OC)cc3s2)CC1 | 92.5% (inactive)
64 | Oc1ccccc1/C=N/Nc1nc2ccccc2s1 | 32.3% (inactive)
65 | CC(=O)Nc1ccccc1-c1n[nH]c(=O)[nH]c1=O | 105% (inactive)
66 | Oc1ccc2ccccc2c1C1NN=C(c2ccccc2)S1 (stereo not drawn) | 20.9% (inactive)
67 | O=c1c2c(=NCCN3CCCC3)cc3c(=O)n(CCCN4CCOCC4)c(=O)c4ccc(c(O)n1CCCN1CCOCC1)c2c4-3 | -26.8% (active)
68 | COc1ccccc1-n1c(SCc2cc(OC)c(OC)c(OC)c2)nc2ccc(Cl)cc2c1=O | 41.6% (inactive)
69 | Nc1c(Br)cc(Br)cc1-c1n[nH]c(=O)[nH]c1=O | 104% (inactive)
70 | O=C1C(OCCOc2ccccc2)=C(OCCOc2ccccc2)C(=O)c2ccccc21 | 77.2% (inactive)
71 | O=c1nc(NO)[nH]c(=O)n1Cc1ccccc1 | 106% (inactive)
72 | COc1ccc(-c2nc3sc(C)nn3c2-c2nc3cc(C)c(C)cc3[nH]2)cc1 | 101% (inactive)
73 | Cc1ccc2nc(NC(=O)CSC(=S)N3CCN(C)CC3)sc2c1 | 112% (inactive)
74 | CC[Si](CC)(CC)OC1[C@@H](O[Si](CC)(CC)CC)[C@@H](CNC(=O)NC)O[C@H]1n1cnc2c(NC(=O)Nc3ccccc3)ncnc21 (stereo partly drawn) | 67.5% (inactive)
75 | COc1ccc(C2SC(C)C(=O)N2CCc2cccs2)cc1OC (stereo not drawn) | 89.2% (inactive)
76 | Cc1cc(=O)[nH]n1-c1cc(Cl)ccc1N | 116% (inactive)
77 | c1ccc2cc(Cn3c(-c4ccc5ccccc5c4)[n+](Cc4ccc5ccccc5c4)c4ccccc43)ccc2c1 | -83.5% (active)
78 | COc1cc2nc(SCc3cc(OC)c(OC)c(OC)c3)n(-c3ccccc3OC)c(=O)c2cc1OC | 69.9% (inactive)
